The text below walks through data of ChEMBL document CHEMBL3988442, “University of Dundee, Small-Polar-MMV Screening Library” (2021).

For some of these results: Measured potencies and affinities stand elsewhere.

What all share (design): scale not given: direction of the effect not stated beside the values
For test [1], the target named is Protein translocase subunit SecA (Escherichia coli (strain K12)) (UniProt P10408). The test is described as follows: Assay to Identify E. coli SecA ATPase Inhibitors. It is filed as functional. The following applies: 30 µM.
Test [2] concerns the target T1, Ubiquitin-activating enzyme e1, putative (Leishmania donovani (strain BPK282A1)) (UniProt E9BSI1).
T1 sequence (whole entry): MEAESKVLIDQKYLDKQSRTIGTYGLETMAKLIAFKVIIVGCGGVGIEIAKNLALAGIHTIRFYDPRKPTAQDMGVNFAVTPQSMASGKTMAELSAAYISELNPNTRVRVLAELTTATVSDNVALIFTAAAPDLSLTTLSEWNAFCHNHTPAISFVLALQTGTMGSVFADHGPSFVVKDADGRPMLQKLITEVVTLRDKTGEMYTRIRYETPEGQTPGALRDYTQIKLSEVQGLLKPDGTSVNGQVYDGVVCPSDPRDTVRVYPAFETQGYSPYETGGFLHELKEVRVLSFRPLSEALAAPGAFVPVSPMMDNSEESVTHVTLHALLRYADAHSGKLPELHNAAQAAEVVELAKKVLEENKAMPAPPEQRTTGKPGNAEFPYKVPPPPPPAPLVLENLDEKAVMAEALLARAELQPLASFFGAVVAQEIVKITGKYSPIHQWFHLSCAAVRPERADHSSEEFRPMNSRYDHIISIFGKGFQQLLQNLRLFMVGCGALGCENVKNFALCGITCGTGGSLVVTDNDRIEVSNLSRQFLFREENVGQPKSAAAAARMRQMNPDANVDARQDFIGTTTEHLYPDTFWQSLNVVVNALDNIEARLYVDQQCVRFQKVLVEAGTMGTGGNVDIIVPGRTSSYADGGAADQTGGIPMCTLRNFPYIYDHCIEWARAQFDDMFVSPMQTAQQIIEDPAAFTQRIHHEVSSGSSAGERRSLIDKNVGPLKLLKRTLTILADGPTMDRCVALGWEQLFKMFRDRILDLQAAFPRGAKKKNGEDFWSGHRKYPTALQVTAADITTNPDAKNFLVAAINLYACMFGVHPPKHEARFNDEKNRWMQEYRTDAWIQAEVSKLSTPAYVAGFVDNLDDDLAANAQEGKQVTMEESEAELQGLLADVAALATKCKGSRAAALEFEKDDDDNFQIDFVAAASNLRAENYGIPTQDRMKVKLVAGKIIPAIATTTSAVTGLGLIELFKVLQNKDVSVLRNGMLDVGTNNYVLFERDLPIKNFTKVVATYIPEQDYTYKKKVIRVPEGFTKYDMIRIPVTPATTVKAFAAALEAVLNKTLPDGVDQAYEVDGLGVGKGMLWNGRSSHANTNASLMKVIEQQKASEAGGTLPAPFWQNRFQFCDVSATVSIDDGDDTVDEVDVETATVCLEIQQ
The test can be described thus: Leishmania donovani Ubiquitin Activating Enzyme (LdE1). The following applies: 30 µM. It is filed as functional.

Test [3] concerns the target AMP-activated protein kinase, AMPK (Homo sapiens) (UniProt P54646+O43741+P54619+Q9UGJ0+Q9Y478+Q13131+Q9UGI9). The test is described as follows: AMP-dependent Kinase enzyme assay. An in vitro enzyme assay that detects ADP turnover that is directly proportional to AMPK activity. This uses naive AMPK that is activated during the assay with MK-8722. It is filed as functional. The following applies: 30 µM.

Test [4] deals with Sialic acid-binding Ig-like lectin 9 (Homo sapiens) (UniProt Q9Y336). The test can be described thus: Hs-Siglec9 ALPHAscreen SOP 20170721. The following applies: 10 µM.
A further test has as its system Trypanosoma cruzi. The test is described as follows: Trypanosoma cruzi phosphomannomutase and mannose-1-phosphate guanylyltransferase assay. The format is functional. The settings on record: 10 µM.
Test [5] deals with T2, Arginase-2, mitochondrial (Homo sapiens) (UniProt P78540).
T2 sequence (whole entry): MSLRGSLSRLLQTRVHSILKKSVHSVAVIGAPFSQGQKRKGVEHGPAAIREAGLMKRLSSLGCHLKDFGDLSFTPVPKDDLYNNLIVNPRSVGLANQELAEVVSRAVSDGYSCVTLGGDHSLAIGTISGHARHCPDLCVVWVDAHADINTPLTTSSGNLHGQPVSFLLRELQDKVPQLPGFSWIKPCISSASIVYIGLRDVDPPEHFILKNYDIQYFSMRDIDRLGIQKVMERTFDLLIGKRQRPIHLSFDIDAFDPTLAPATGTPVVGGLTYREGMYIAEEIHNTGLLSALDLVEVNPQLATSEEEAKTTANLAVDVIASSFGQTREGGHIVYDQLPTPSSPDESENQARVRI
The test can be described thus: in vitro enzyme assay to detect the production of urea directly proportional to the activity of Arginase II. Further: in the data most compounds retested in dose-response had high values. The following applies: 33.3 µM. The format is functional.

Test [6] deals with T3, Proteasome subunit beta (Trypanosoma cruzi) (UniProt O96673).
T3 sequence (whole entry): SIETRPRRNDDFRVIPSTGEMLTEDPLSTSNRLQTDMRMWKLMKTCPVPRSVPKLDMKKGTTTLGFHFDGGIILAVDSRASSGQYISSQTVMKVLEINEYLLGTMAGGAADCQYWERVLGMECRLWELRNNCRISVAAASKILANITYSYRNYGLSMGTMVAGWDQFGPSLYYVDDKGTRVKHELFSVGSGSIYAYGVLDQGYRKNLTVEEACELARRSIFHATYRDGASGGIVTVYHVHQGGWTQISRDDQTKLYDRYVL
The test can be described thus: Trypanosoma cruzi proteasome chymotrypsin-like activity (TcProtChymo) assay. Further: in the data most compounds retested in dose-response had high values. The format is functional. The following applies: 9.37 µM.

For a further test, the species on record is Homo sapiens. The test is described as follows: To identify inhibition of the IFN signalling (Jak-Stat) pathway via expression of an eGFP reporter gene under the control of an IFN-stimulated response element (ISRE) containing MxA promoter. The format is functional. The following applies: 30 µM. On the technique in general: In a reporter assay the amount or activity of a reporter protein is the signal.

Test [7] has as its target T4, Tyrosyl-tRNA synthetase, putative (Trypanosoma cruzi (strain CL Brener)) (UniProt Q4DSP6).
T4 sequence (whole entry): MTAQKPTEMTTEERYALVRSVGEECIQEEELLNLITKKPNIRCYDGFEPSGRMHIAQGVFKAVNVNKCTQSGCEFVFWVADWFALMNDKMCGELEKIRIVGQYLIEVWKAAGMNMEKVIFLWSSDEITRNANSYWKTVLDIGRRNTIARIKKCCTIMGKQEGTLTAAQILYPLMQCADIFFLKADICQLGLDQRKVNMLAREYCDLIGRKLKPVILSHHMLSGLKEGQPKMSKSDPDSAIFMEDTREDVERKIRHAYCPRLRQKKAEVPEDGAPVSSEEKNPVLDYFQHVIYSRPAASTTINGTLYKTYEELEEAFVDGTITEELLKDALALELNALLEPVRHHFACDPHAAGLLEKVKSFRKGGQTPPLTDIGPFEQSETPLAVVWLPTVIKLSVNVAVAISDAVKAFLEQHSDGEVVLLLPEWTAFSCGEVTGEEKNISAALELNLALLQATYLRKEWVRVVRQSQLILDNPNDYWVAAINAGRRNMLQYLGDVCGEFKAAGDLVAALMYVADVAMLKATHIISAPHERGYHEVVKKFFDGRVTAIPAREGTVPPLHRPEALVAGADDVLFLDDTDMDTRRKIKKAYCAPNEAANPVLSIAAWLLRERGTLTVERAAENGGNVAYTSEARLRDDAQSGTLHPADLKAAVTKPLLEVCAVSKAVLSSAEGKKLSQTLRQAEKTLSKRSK
The test is described as follows: Trypanosoma cruzi tyrosyl tRNA synthetase (TcYRS) _High Tyrosine SOP. Further: in the data most compounds retested in dose-response had high values. The following applies: 30 µM. The format is functional.

The target in test [8] is T4, Tyrosyl-tRNA synthetase, putative (Trypanosoma cruzi (strain CL Brener)). The test is described as follows: Trypanosoma cruzi tyrosyl tRNA synthetase (TcYRS) SOP. The following applies: 30 µM. It is filed as functional.
In test [9] the target is Chromo domain-containing protein 1 (Saccharomyces cerevisiae (strain ATCC 204508 / S288c) (Baker's yeast)) (UniProt P32657). The test can be described thus: ScCHD-1 Enzyme Inhibition Assay. Further: in the data most compounds retested in dose-response had high values. The following applies: 30 µM. The format is functional.
Chain of Chromo domain-containing protein 1 (Saccharomyces cerevisiae (strain ATCC 204508 / S288c) (Baker's yeast)) (P32657 whole entry, the tested form may be a part): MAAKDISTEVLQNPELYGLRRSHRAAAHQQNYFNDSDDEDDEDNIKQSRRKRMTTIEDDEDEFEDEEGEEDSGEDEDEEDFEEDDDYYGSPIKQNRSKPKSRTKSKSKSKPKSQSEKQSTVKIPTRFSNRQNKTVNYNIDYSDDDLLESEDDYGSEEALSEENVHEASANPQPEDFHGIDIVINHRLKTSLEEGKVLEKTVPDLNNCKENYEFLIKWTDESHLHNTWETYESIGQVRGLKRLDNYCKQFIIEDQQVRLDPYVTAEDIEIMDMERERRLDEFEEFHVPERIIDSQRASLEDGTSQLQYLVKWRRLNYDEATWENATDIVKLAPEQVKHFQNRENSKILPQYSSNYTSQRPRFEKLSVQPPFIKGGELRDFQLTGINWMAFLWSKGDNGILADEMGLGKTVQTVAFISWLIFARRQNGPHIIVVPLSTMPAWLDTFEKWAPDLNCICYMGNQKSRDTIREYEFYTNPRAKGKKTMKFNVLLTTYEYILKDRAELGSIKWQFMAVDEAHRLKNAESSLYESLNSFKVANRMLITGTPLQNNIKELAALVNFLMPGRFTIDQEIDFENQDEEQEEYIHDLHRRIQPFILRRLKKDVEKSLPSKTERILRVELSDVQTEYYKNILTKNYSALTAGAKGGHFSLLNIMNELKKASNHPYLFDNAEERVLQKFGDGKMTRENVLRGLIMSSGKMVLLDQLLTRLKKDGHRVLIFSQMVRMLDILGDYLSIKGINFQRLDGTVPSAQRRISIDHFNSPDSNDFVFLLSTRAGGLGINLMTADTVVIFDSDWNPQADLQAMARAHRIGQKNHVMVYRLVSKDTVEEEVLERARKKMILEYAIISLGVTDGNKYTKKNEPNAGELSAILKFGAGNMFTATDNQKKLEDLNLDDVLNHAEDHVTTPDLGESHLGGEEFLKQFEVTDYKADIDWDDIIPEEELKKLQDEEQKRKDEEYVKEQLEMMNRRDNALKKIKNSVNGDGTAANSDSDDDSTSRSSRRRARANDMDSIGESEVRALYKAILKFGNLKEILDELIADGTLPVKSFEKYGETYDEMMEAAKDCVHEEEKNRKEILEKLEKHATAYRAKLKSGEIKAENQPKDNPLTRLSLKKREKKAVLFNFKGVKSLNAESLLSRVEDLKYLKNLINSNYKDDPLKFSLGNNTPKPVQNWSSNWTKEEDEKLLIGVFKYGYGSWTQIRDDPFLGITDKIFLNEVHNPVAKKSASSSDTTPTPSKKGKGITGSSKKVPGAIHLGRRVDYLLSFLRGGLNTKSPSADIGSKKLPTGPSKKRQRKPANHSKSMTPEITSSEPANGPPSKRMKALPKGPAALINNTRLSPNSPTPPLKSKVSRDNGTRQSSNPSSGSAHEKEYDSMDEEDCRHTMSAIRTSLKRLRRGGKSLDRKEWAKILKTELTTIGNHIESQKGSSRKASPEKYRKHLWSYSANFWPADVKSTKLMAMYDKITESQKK

Chain of Protein translocase subunit SecA (Escherichia coli (strain K12)) (P10408 whole entry): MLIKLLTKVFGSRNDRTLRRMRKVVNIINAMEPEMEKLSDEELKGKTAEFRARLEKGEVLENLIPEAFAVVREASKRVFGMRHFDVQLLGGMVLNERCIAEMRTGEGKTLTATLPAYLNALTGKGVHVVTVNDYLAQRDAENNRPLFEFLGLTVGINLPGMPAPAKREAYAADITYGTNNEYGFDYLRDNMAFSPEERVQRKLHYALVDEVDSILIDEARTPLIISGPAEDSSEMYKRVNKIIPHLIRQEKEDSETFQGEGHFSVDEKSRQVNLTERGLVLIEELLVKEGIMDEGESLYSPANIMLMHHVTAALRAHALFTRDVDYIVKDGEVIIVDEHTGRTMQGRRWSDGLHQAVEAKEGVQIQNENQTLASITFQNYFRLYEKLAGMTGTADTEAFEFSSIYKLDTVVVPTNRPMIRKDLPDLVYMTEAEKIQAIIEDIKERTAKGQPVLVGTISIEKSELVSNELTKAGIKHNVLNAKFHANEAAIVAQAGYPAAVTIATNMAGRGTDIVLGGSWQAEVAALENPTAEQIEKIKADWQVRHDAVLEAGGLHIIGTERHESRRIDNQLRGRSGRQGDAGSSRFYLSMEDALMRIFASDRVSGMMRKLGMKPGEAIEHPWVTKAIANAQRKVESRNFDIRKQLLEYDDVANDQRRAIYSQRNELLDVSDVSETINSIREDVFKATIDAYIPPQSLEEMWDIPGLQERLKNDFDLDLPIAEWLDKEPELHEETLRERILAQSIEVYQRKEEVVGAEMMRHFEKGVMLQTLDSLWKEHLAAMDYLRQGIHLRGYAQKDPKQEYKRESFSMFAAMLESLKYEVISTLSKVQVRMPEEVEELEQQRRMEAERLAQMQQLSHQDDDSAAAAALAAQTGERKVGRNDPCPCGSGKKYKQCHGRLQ
Chain of Sialic acid-binding Ig-like lectin 9 (Homo sapiens) (Q9Y336 whole entry): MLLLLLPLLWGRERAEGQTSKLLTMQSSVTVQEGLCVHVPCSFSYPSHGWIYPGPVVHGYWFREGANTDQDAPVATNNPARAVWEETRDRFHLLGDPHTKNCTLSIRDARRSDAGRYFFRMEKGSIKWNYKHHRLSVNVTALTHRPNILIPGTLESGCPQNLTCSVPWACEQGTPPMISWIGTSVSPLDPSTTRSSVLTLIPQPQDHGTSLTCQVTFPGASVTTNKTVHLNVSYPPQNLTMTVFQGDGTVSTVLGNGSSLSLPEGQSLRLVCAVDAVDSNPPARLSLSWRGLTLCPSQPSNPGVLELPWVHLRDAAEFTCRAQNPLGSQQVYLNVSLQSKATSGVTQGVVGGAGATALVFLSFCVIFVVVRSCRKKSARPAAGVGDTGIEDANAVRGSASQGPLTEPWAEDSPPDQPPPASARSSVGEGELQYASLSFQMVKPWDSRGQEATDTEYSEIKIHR

In the case of `Cc1ccsc1CNC(=O)NC1CCCc2c1cnn2CCO` (stereo not drawn), the Percent Effect in test [1] was -6.41%; in test [2], 2.67%; in test [3] it was 2.26%; in test [4] it was 2.19%; in the test on Trypanosoma cruzi, -1.27%; in [5], -3.12%. Further, the Percent Effect was 13.4% in [6]; -12.2% in the test listed under Homo sapiens; 6.01% in test [7]; 18.5% in test [8]; -4.15% in test [9].

`O=C(c1cccnc1-n1cccn1)N1CCN(CC2CC2)CC1`: the Percent Effect was -4.46% in test [1]; 5.41% in [2]; -1.98% in test [3]; 1.24% in [4]; -1.54% with Trypanosoma cruzi; -0.952% in [5]. The Percent Effect in test [6] was 13.1%; in the test filed under Homo sapiens, -3.39%; in [7] it was 4.76%; in [8] it was 0%; in test [9], -1.18%.

`CCc1ncc2c(n1)CN(Cc1nnc(C)o1)CC2`: the Percent Effect in [1] is -0.796%; in [2], 2.74%; in test [3], -74%; in test [4] it was 3.02%; in the test with Trypanosoma cruzi it was 6.07%; in test [5], 6.82%. In addition, the Percent Effect in test [6] was 4.26%; in the test listed under Homo sapiens, -5.4%; in test [7] it was 4.3%; in test [8] it was 7.5%; in [9], -6.64%.

Turning to `COCC1CC2(CCN(C(=O)c3cc(C)oc3C)CC2)CN1C(C)C` (stereo not drawn), the Percent Effect is -2.57% in test [1]; 0% in [2]; -9.18% in test [3]; -4.84% in [4]; 2.15% with Trypanosoma cruzi; -1.25% in test [5]. Further, the Percent Effect in test [6] was 9.21%; in the test filed under Homo sapiens it was 1.95%; in test [7] it was 8.91%; in [8] it was 15.8%; in [9], -7%.

Regarding `Cc1ccc(CNC(=O)CN2C=Nc3ccccc3S2(=O)=O)s1`, the Percent Effect in test [1] was -3.17%; in [2], 21.1%; in [3], -5.67%; in [4] it was -1.55%; in the test on Trypanosoma cruzi it was 6.07%; in [5] it was -0.36%. Also, the Percent Effect in [6] is 3.98%; in the test listed under Homo sapiens, 9.85%; in test [7] it was 10.3%; in test [8], 23.5%; in [9], -6.54%.

Turning to `Cn1ccnc1COc1ccc(CO)cc1`, the Percent Effect in test [1] was -1.04%; in test [2], 5.2%; in test [3], -1.87%; in [4], -8.74%; in the test on Trypanosoma cruzi it was -5.06%; in test [5] it was 8.19%. The Percent Effect is 6.59% in test [6]; 36.8% in the test filed under Homo sapiens; 3.88% in test [7]; 14.6% in [8]; -8.46% in [9].

As to `Cn1ncc2c(NCCOc3ccc(F)cc3)nc(C3CCCC3)nc21`, the Percent Effect is -2.15% in [1]; 5.48% in test [2]; 12.7% in test [3]; 7.22% in [4]; 9.79% in the test with Trypanosoma cruzi; 2.27% in test [5]. Besides, the Percent Effect is -0.355% in test [6]; 49.2% in the test listed under Homo sapiens; 5.38% in test [7]; 10% in test [8]; -3.29% in test [9].

Take `COc1ccc(CN(C)C(=O)CCC(=O)c2cccs2)c(OC)c1OC`: the Percent Effect in test [1] was -2.26%; in test [2], -2.74%; in [3], -1.79%; in [4], 9.32%; in the test with Trypanosoma cruzi it was 2.78%; in [5] it was -6.39%. Besides, the Percent Effect in test [6] worked out at 10.7%; in the test filed under Homo sapiens, 18.4%; in test [7], 9.38%; in test [8], 21%; in test [9] it was 2.3%.
